Drawing on ChEMBL document CHEMBL1157539, “Thousands of chemical starting points for antimalarial lead identification” (Nature, 2010), this text covers Inhibition for 13 molecules.

For orientation: Inhibition means the relative decrease from the control value, in per cent.

In the test the test system is Plasmodium falciparum. The test can be described thus: GSK_TCMDC: Inhibition of Plasmodium falciparum 3D7 in whole red blood cells, using parasite LDH activity as an index of growth. Test compounds present at 2uM. Type of test: functional.
`COc1ccc(CN2CCC(CN3CC4(OC3=O)c3ccccc3-c3ccccc34)C2)c(O)c1` (stereo not drawn) came in with an Inhibition of 100%.

`COc1ccc(-c2cccc(NC(=O)c3cccc(F)c3)c2)cc1CN1CCCN(C)CC1.O=C(O)C(F)(F)F`: the Inhibition was found to be 100%.

As for `O=C(Nc1cccc(-c2nn3ccccc3c2-c2ccnc(Nc3ccc(Cc4ccncc4)cc3)n2)c1)c1c(F)cccc1F`, the Inhibition worked out at 97%.

In turn, `O=C(O)C(F)(F)F.O=C1CCCN1CCCNCc1cccc(-c2ccc(-c3nc4ccccc4[nH]3)s2)c1` yielded an Inhibition of 97%.

For `CCc1ccc(NC(=O)c2ccc(CN3CCCN(CC4CCCCC4)CC3)cc2)cc1.O=C(O)C(F)(F)F`, the Inhibition came out at 96%.

Regarding `Clc1cccc(-c2nc(Nc3ccnc(-c4ccc(CN5CCOCC5)cc4)c3)c3ccccc3n2)c1`, the Inhibition was 100%.

`O=[N+]([O-])c1ccc(N/C(=N\c2ccccc2Br)NC2CCCc3ccccc32)c(O)c1` (stereo not drawn): the Inhibition was found to be 98%.

`CS(=O)(=O)NCCCNCc1ccc(-c2ccc(-c3nc4cc(F)ccc4[nH]3)cc2)cc1.O=C(O)C(F)(F)F` had an Inhibition of 100%.

In turn, `CCOC(=O)c1ccc(NC(=O)Nc2cccc(-c3ccc(-c4nc5cccc(C)c5[nH]4)s3)c2)cc1` returned an Inhibition of 100%.

The molecule `CCN(CC)CCNC(=O)c1ccc(NC(=O)c2cc(-c3ccncc3)nc3ccccc23)cc1` showed an Inhibition of 97%.

As to `Fc1ccccc1-c1cc(Nc2ccncc2)nc(-c2cccnc2)n1`, the Inhibition is listed as 100%.

Take `O=C(Nc1ccc(S(=O)(=O)N2CCCCC2)cc1)c1cc(-c2ccccc2O)n[nH]1`: the Inhibition is 94%.

Regarding `COc1ccc(NC(=O)CCNc2cc(C)nc(NCc3cccc(C)c3)n2)cc1.O=C(O)C(F)(F)F`, the Inhibition was 100%.
